# Measured values: the supplement of paper PMC4466140
# B1: unnamed (peptide)
# chain: GRSRLFPHSPLGRSS
# B2: unnamed (peptide)
# chain: MKRSRPSRSIPYTTP
# Target: AgAbp1
# Assay: SPOT peptide array binding signal intensity (averaged, normalized) (arbitrary units (background-subtracted, floor 0; scale differs between SH3 domains)); higher = stronger binding of the SH3 domain to the peptide
# Procedure, shortened: (§1)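 GST-SH3 fusions from four yeast species, purified on glutathione Sepharose, were incubated at 10 μg/ml overnight at 4°C on membranes of synthetic 15-mer peptides in which cysteines were replaced with serines. Binding signal is the normalized, background-subtracted spot intensity averaged over replicates, in domain-specific arbitrary units.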
row,Binder,SPOT peptide array binding signal intensity
1,B1,93
2,B2,92

# Target: AgBbc1
# Assay: as above
# Procedure, shortened: as §1
row,Binder,SPOT peptide array binding signal intensity
1,B1,13.8
2,B2,65.5

# Target: AgBem1-D1
# Assay: as above
# Procedure, shortened: as §1
row,Binder,SPOT peptide array binding signal intensity
1,B1,88.5
2,B2,152

# Target: AgBzz1-D1
# Assay: as above
# Procedure, shortened: as §1
row,Binder,SPOT peptide array binding signal intensity
1,B1,26.5
2,B2,53

# Target: AgBzz1-D2
# Assay: as above
# Procedure, shortened: as §1
row,Binder,SPOT peptide array binding signal intensity
1,B1,0.5
2,B2,22

# Target: AgCyk3
# Assay: as above
# Procedure, shortened: as §1
row,Binder,SPOT peptide array binding signal intensity
1,B1,0.5
2,B2,8

# Target: AgFus1
# Assay: as above
# Procedure, shortened: as §1
row,Binder,SPOT peptide array binding signal intensity
1,B1,454
2,B2,121

# Target: AgHof1
# Assay: as above
# Procedure, shortened: as §1
row,Binder,SPOT peptide array binding signal intensity
1,B1,14.5
2,B2,23.5

# Target: AgHse1
# Assay: as above
# Procedure, shortened: as §1
row,Binder,SPOT peptide array binding signal intensity
1,B1,716
2,B2,274

# Target: AgLsb1
# Assay: as above
# Procedure, shortened: as §1
row,Binder,SPOT peptide array binding signal intensity
1,B1,0.75
2,B2,3.5

# Target: AgLsb4
# Assay: as above
# Procedure, shortened: as §1
row,Binder,SPOT peptide array binding signal intensity
1,B1,39.5
2,B2,37

# Target: AgMyo5
# Assay: as above
# Procedure, shortened: as §1
row,Binder,SPOT peptide array binding signal intensity
1,B1,≤ 0
2,B2,3.25

# Target: AgNbp2
# Assay: as above
# Procedure, shortened: as §1
row,Binder,SPOT peptide array binding signal intensity
1,B1,177
2,B2,324

# Target: AgRvs167
# Assay: as above
# Procedure, shortened: as §1
row,Binder,SPOT peptide array binding signal intensity
1,B1,3.42
2,B2,2.5

# Target: AgSho1
# Assay: as above
# Procedure, shortened: as §1
row,Binder,SPOT peptide array binding signal intensity
1,B1,52.8
2,B2,30.5

# Target: AgSla1-D1-D2
# Assay: as above
# Procedure, shortened: as §1
row,Binder,SPOT peptide array binding signal intensity
1,B1,26
2,B2,21.5

# Target: AgSla1-D3
# Assay: as above
# Procedure, shortened: as §1
row,Binder,SPOT peptide array binding signal intensity
1,B1,11.2
2,B2,≤ 0

# Target: CaAbp1-D1
# Assay: as above
# Procedure, shortened: as §1
row,Binder,SPOT peptide array binding signal intensity
1,B1,491
2,B2,504

# Target: CaAbp1-D2
# Assay: as above
# Procedure, shortened: as §1
row,Binder,SPOT peptide array binding signal intensity
1,B1,410
2,B2,476

# Target: CaBbc1
# Assay: as above
# Procedure, shortened: as §1
row,Binder,SPOT peptide array binding signal intensity
1,B1,105
2,B2,347

# Target: CaBem1-D1
# Assay: as above
# Procedure, shortened: as §1
row,Binder,SPOT peptide array binding signal intensity
1,B1,35
2,B2,47.5

# Target: CaBzz1-D1
# Assay: as above
# Procedure, shortened: as §1
row,Binder,SPOT peptide array binding signal intensity
1,B1,53.5
2,B2,172

# Target: CaBzz1-D2
# Assay: as above
# Procedure, shortened: as §1
row,Binder,SPOT peptide array binding signal intensity
1,B1,39.2
2,B2,158

# Target: CaCyk3
# Assay: as above
# Procedure, shortened: as §1
row,Binder,SPOT peptide array binding signal intensity
1,B1,3.5
2,B2,108

# Target: CaFus1
# Assay: as above
# Procedure, shortened: as §1
row,Binder,SPOT peptide array binding signal intensity
1,B1,1070
2,B2,334

# Target: CaHof1
# Assay: as above
# Procedure, shortened: as §1
row,Binder,SPOT peptide array binding signal intensity
1,B1,0.75
2,B2,≤ 0

# Target: CaHse1
# Assay: as above
# Procedure, shortened: as §1
row,Binder,SPOT peptide array binding signal intensity
1,B1,11.1
2,B2,55.5

# Target: CaLsb1
# Assay: as above
# Procedure, shortened: as §1
row,Binder,SPOT peptide array binding signal intensity
1,B1,1
2,B2,2.75

# Target: CaLsb4
# Assay: as above
# Procedure, shortened: as §1
row,Binder,SPOT peptide array binding signal intensity
1,B1,≤ 0
2,B2,590

# Target: CaMyo5
# Assay: as above
# Procedure, shortened: as §1
row,Binder,SPOT peptide array binding signal intensity
1,B1,≤ 0
2,B2,13.8

# Target: CaNbp2
# Assay: as above
# Procedure, shortened: as §1
row,Binder,SPOT peptide array binding signal intensity
1,B1,539
2,B2,421

# Target: CaRvs167
# Assay: as above
# Procedure, shortened: as §1
row,Binder,SPOT peptide array binding signal intensity
1,B1,3.5
2,B2,18.3

# Target: CaRvs167-3
# Assay: as above
# Procedure, shortened: as §1
row,Binder,SPOT peptide array binding signal intensity
1,B1,43.8
2,B2,2

# Target: CaSho1
# Assay: as above
# Procedure, shortened: as §1
row,Binder,SPOT peptide array binding signal intensity
1,B1,513
2,B2,250

# Target: CaSla1-D1-D2
# Assay: as above
# Procedure, shortened: as §1
row,Binder,SPOT peptide array binding signal intensity
1,B1,76.5
2,B2,60

# Target: CaSla1-D3
# Assay: as above
# Procedure, shortened: as §1
row,Binder,SPOT peptide array binding signal intensity
1,B1,≤ 0
2,B2,14

# Target: ScAbp1
# Assay: as above
# Procedure, shortened: as §1
row,Binder,SPOT peptide array binding signal intensity
1,B1,144
2,B2,20

# Target: ScBbc1
# Assay: as above
# Procedure, shortened: as §1
row,Binder,SPOT peptide array binding signal intensity
1,B1,≤ 0
2,B2,18.8

# Target: ScBem1-D1
# Assay: as above
# Procedure, shortened: as §1
row,Binder,SPOT peptide array binding signal intensity
1,B1,57.2
2,B2,7

# Target: ScBzz1-D1
# Assay: as above
# Procedure, shortened: as §1
row,Binder,SPOT peptide array binding signal intensity
1,B1,6.5
2,B2,27

# Target: ScBzz1-D2
# Assay: as above
# Procedure, shortened: as §1
row,Binder,SPOT peptide array binding signal intensity
1,B1,29.5
2,B2,23

# Target: ScCyk3
# Assay: as above
# Procedure, shortened: as §1
row,Binder,SPOT peptide array binding signal intensity
1,B1,91.5
2,B2,37

# Target: ScFus1
# Assay: as above
# Procedure, shortened: as §1
row,Binder,SPOT peptide array binding signal intensity
1,B1,374
2,B2,129

# Target: ScHof1
# Assay: as above
# Procedure, shortened: as §1
row,Binder,SPOT peptide array binding signal intensity
1,B1,≤ 0
2,B2,0.5

# Target: ScHse1
# Assay: as above
# Procedure, shortened: as §1
row,Binder,SPOT peptide array binding signal intensity
1,B1,2660
2,B2,570

# Target: ScLsb1
# Assay: as above
# Procedure, shortened: as §1
row,Binder,SPOT peptide array binding signal intensity
1,B1,≤ 0
2,B2,10.2

# Target: ScLsb2
# Assay: as above
# Procedure, shortened: as §1
row,Binder,SPOT peptide array binding signal intensity
1,B1,≤ 0
2,B2,4

# Target: ScLsb3
# Assay: as above
# Procedure, shortened: as §1
row,Binder,SPOT peptide array binding signal intensity
1,B1,212
2,B2,320

# Target: ScLsb4
# Assay: as above
# Procedure, shortened: as §1
row,Binder,SPOT peptide array binding signal intensity
1,B1,1.5
2,B2,72

# Target: ScMyo3
# Assay: as above
# Procedure, shortened: as §1
row,Binder,SPOT peptide array binding signal intensity
1,B1,0.25
2,B2,10.5

# Target: ScMyo5
# Assay: as above
# Procedure, shortened: as §1
row,Binder,SPOT peptide array binding signal intensity
1,B1,≤ 0
2,B2,8

# Target: ScNbp2
# Assay: as above
# Procedure, shortened: as §1
row,Binder,SPOT peptide array binding signal intensity
1,B1,294
2,B2,620

# Target: ScPex13
# Assay: as above
# Procedure, shortened: as §1
row,Binder,SPOT peptide array binding signal intensity
1,B1,≤ 0
2,B2,10

# Target: ScRvs167
# Assay: as above
# Procedure, shortened: as §1
row,Binder,SPOT peptide array binding signal intensity
1,B1,12.3
2,B2,19.8

# Target: ScSho1
# Assay: as above
# Procedure, shortened: as §1
row,Binder,SPOT peptide array binding signal intensity
1,B1,1020
2,B2,351

# Target: ScSla1-D1-D2
# Assay: as above
# Procedure, shortened: as §1
row,Binder,SPOT peptide array binding signal intensity
1,B1,224
2,B2,126

# Target: ScSla1-D3
# Assay: as above
# Procedure, shortened: as §1
row,Binder,SPOT peptide array binding signal intensity
1,B1,1.25
2,B2,43.5

# Target: SpAbp1-D1
# Assay: as above
# Procedure, shortened: as §1
row,Binder,SPOT peptide array binding signal intensity
1,B1,186
2,B2,507

# Target: SpBbc1
# Assay: as above
# Procedure, shortened: as §1
row,Binder,SPOT peptide array binding signal intensity
1,B1,2
2,B2,15.5

# Target: SpBzz1-D1
# Assay: as above
# Procedure, shortened: as §1
row,Binder,SPOT peptide array binding signal intensity
1,B1,255
2,B2,239

# Target: SpBzz1-D2
# Assay: as above
# Procedure, shortened: as §1
row,Binder,SPOT peptide array binding signal intensity
1,B1,0.375

# Target: SpCyk3
# Assay: as above
# Procedure, shortened: as §1
row,Binder,SPOT peptide array binding signal intensity
1,B1,≤ 0

# Target: SpHof1
# Assay: as above
# Procedure, shortened: as §1
row,Binder,SPOT peptide array binding signal intensity
1,B1,68.5

# Target: SpHof1-2
# Assay: as above
# Procedure, shortened: as §1
row,Binder,SPOT peptide array binding signal intensity
1,B1,15

# Target: SpHof1-3
# Assay: as above
# Procedure, shortened: as §1
row,Binder,SPOT peptide array binding signal intensity
1,B1,412

# Target: SpHse1
# Assay: as above
# Procedure, shortened: as §1
row,Binder,SPOT peptide array binding signal intensity
1,B1,730

# Target: SpLsb1
# Assay: as above
# Procedure, shortened: as §1
row,Binder,SPOT peptide array binding signal intensity
1,B1,0.25

# Target: SpLsb4
# Assay: as above
# Procedure, shortened: as §1
row,Binder,SPOT peptide array binding signal intensity
1,B1,≤ 0

# Target: SpMyo1
# Assay: as above
# Procedure, shortened: as §1
row,Binder,SPOT peptide array binding signal intensity
1,B1,≤ 0

# Target: SpNbp2
# Assay: as above
# Procedure, shortened: as §1
row,Binder,SPOT peptide array binding signal intensity
1,B1,419

# Target: SpPex13
# Assay: as above
# Procedure, shortened: as §1
row,Binder,SPOT peptide array binding signal intensity
1,B1,10.5

# Target: SpRvs167
# Assay: as above
# Procedure, shortened: as §1
row,Binder,SPOT peptide array binding signal intensity
1,B1,6.58

# Target: SpSla1-D1-D2
# Assay: as above
# Procedure, shortened: as §1
row,Binder,SPOT peptide array binding signal intensity
1,B1,10

# Target: SpSla1-D3
# Assay: as above
# Procedure, shortened: as §1
row,Binder,SPOT peptide array binding signal intensity
1,B1,18.5
